From PubChem BioAssay AID720554 (ICCB-Longwood Screening Facility, Harvard Medical School, 2013) come the findings set out here.

SMILES strings stand for the structures. About 45 (0.4%) of roughly 12,000 compounds were called active. No stated cut-off is given here; in the data, active means inhibition mostly above about 83% (no sharp cut-off); inactive means mostly below about 52%. The sample as a whole holds a higher share of actives than the screen did.

The nature of experiment [1]: BmaI1 acyl-homoserine lactone synthase inhibition – biochemical, fluorescence intensity, with counterscreen (AID 720554). The note with it: BmaI1 enzyme assay, measured here: counterscreen fluorescence % control, concentration not given here.
Experiment [2] relates to acyl-homoserine lactone synthase BmaI1 (Burkholderia mallei ATCC 23344). The experiment is described as above. The note with it: BmaI1 enzyme assay, stronger effect = higher value, concentration not given here.

As a reminder, the inhibition is the change of the read-out against control, counted positive when it falls.

Take `Cc1ccccc1N1C(=O)Cc2ccccc2C1=O`: the results for the inhibition in experiment [1] and in experiment [2] were 2% and 16.5% (inactive), respectively.

`CCCn1c(CCC(=O)N(C)c2ccccc2)nc2cc(S(=O)(=O)N3CCCC3)ccc21`: the inhibition in experiment [1] is -2.5%; in experiment [2] it was 37% (inactive).

Turning to `Cn1cccc1C(=O)Nc1ccc2c(c1)nc1n2CCCCC1`, the values for the inhibition in experiment [1] and in experiment [2] were 27% and 18% (inactive), respectively.

For the molecule `CN1/C(=C\C=N\NC(N)=S)C(C)(C)c2ccccc21`, the results for the inhibition in experiment [1] and in experiment [2] were 29% and 85% (active), respectively.

Turning to `Cc1ccc(S(=O)(=O)NCC(=O)OC2CCOC2=O)cc1` (centres undefined), the inhibition was 4% in experiment [1] and -3% (inactive) in experiment [2].

Regarding `CCOC(=O)c1c(N)sn(-c2ccccc2)c1=S`, the inhibition in experiment [1] is 14.5%; in experiment [2], 17% (inactive).

For the molecule `COC(=O)COc1cc(NO)ccc1N=O`, the inhibition is 4.5% in experiment [1] and 88.5% (active) in experiment [2].

As to `Nc1ccc(S(=O)(=O)c2ccc(N)cc2)cc1`, the inhibition was 6% in experiment [1] and -2.5% (inactive) in experiment [2].

For `O=C(CSc1ncc(C(F)(F)F)cc1Cl)N1CCN(S(=O)(=O)c2ccccc2)CC1`, the figures for the inhibition in experiment [1] and in experiment [2] were -4% and 8.5% (inactive), respectively.

Take `O=C(CN1C(=O)c2ccccc2S1(=O)=O)N1N=C(c2ccc(Cl)cc2)CC1c1ccco1` (centres undefined): the inhibition in experiment [1] was 10.5%; in experiment [2], 15% (inactive).

Take `O=C1NC(C(=O)O)Cc2ccccc21` (centres undefined): the inhibition is 9% in experiment [1] and 15% (inactive) in experiment [2].

For the molecule `CCN(CC)C(=S)SSC(=S)N(CC)CC`, the inhibition is -13.5% in experiment [1] and 96% (active) in experiment [2].

`N#Cc1ccccc1NC(=O)CN1CCNC(=O)C1`: the inhibition in experiment [1] was 5%; in experiment [2], 6% (inactive).

For `O=C(COc1ncnc2ccc(Br)cc12)N1CCCCC1`, the inhibition in experiment [1] was 4.5%; in experiment [2] it was 4.5% (inactive).

With `O=C(CCc1nc2ccccc2c(=O)[nH]1)Nc1ccccc1C(=O)NC1CC1`, the results for the inhibition in experiment [1] and in experiment [2] were 5.5% and 13.5% (inactive), respectively.

On to `O=C(N/N=C/c1sc(N2CCCCC2)nc1-c1cccs1)c1ccccc1`, for which the inhibition in experiment [1] was -8.5%; in experiment [2], 17% (inactive).

On to `COC(=O)c1ccc(C(c2cc3c(cc2O)OCO3)N2CCN(c3ccccc3)CC2)cc1` (centres undefined), for which the inhibition in experiment [1] was 24%; in experiment [2], 83% (active).

With `CCOC(=O)C1CCN(C(C)C(=O)Nc2ccc(C(C)C)cc2)CC1` (centres undefined), the inhibition in experiment [1] was 3%; in experiment [2], 9.5% (inactive).

Regarding `Cc1ccc(Cn2c(=S)[nH]c3ccccc32)cc1`, the results for the inhibition in experiment [1] and in experiment [2] were 3% and 97% (active), respectively.

With `Cc1cc(SCC(=O)O)n2c(nc3ccccc32)c1C#N`, the inhibition in experiment [1] was 1%; in experiment [2], 20% (inactive).

For `Cc1ccc(C(=O)NCCN2C(=O)S/C(=C\c3ccc(F)cc3)C2=O)cc1NC(=O)c1ccco1`, the inhibition is -9.5% in experiment [1] and 6.5% (inactive) in experiment [2].

Take `Cc1ccc(C2=NN(C(=O)CSc3ccc4c(c3)OCCO4)C(c3ccco3)C2)cc1` (centres undefined): the inhibition is 0% in experiment [1] and 7.5% (inactive) in experiment [2].

As to `CCN(C(=O)Cn1ncc(Cl)c(Cl)c1=O)C1CCS(=O)(=O)C1` (centres undefined), the figures for the inhibition in experiment [1] and in experiment [2] were 6% and 12% (inactive), respectively.

With `CC(C)CNCC(=O)Nc1ccc(S(N)(=O)=O)cc1`, the results for the inhibition in experiment [1] and in experiment [2] were -1.5% and 6.5% (inactive), respectively.

Regarding `Cn1c(CC(N)=S)nc2ccccc21`, the inhibition in experiment [1] was 17%; in experiment [2], 92.5% (active).

Take `COc1cccc(N2C(=O)CC(n3nc(Nc4cccc(C)c4)sc3=S)C2=O)c1` (centres undefined): the results for the inhibition in experiment [1] and in experiment [2] were 27.5% and 102% (active), respectively.

With `CC(C)(C)c1ccc(C(=O)NCCc2ccccn2)cc1`, the inhibition in experiment [1] is 2%; in experiment [2] it was 5.5% (inactive).

Turning to `COc1ccc(COc2ncnc3ccccc23)cc1F`, the figures for the inhibition in experiment [1] and in experiment [2] were 1% and 19.5% (inactive), respectively.

With `O=C(NCc1ccccc1)c1cccc(OCC(=O)N2CCOCC2)c1`, the values for the inhibition in experiment [1] and in experiment [2] were -11% and -13.5% (inactive), respectively.

In the case of `COc1ccc(Cc2nnc3n2N=C(c2ccc(CNC(C)=O)o2)CS3)cc1`, the inhibition in experiment [1] is 6%; in experiment [2], 15.5% (inactive).

For the molecule `CC(C)(C)Cc1nc2ccccc2[nH]1`, the inhibition in experiment [1] was 18%; in experiment [2], 20.5% (inactive).

Regarding `CCC(=O)Nc1ccc(C(=O)CN2C(=O)NC3(CCCc4ccccc43)C2=O)cc1` (centres undefined), the inhibition in experiment [1] is 16%; in experiment [2], 14.5% (inactive).

Turning to `Cc1cc(C(=O)OCC(=O)c2ccc(NC(=O)CC(C)C)cc2)no1`, the figures for the inhibition in experiment [1] and in experiment [2] were 14.5% and 13.5% (inactive), respectively.

In the case of `O=C(O)CCN(Cc1ccccc1)S(=O)(=O)c1cccs1`, the results for the inhibition in experiment [1] and in experiment [2] were 1.5% and 11% (inactive), respectively.

For the molecule `CC(=O)Nc1ccc(/C=N/N2C(=O)c3ccccc3C2=O)cc1`, the inhibition in experiment [1] is 14.5%; in experiment [2], 13% (inactive).

On to `CCn1c(=O)c(=O)[nH]c2cc(C(=O)Nc3ccccc3N3CCOCC3)ccc21`, for which the inhibition was 19.5% in experiment [1] and 16.5% (inactive) in experiment [2].

With `NC(=O)C1CCN(Cc2cc(=O)oc3cc(O)ccc23)CC1`, the values for the inhibition in experiment [1] and in experiment [2] were -4.5% and 5.5% (inactive), respectively.

Take `CC(C)NC(=S)NNc1ncc(C(F)(F)F)cc1Cl`: the inhibition in experiment [1] is 8%; in experiment [2], 89% (active).

Turning to `N#CCC(=O)Nc1ccc(C(=O)NCc2ccccc2)cc1`, the inhibition in experiment [1] is 21.5%; in experiment [2], 29.5% (inactive).

For the molecule `CC1CC(C)CN(C(=O)c2cc3ccccc3oc2=O)C1` (centres undefined), the inhibition in experiment [1] was 9%; in experiment [2], 8.5% (inactive).

For the molecule `COc1ccc(C(=O)Nc2ccc(N3CCCCC3)cc2)cc1`, the inhibition in experiment [1] was -2%; in experiment [2], 22.5% (inactive).

On to `NCCCOC1CCCCC1`, for which the inhibition in experiment [1] was 11%; in experiment [2], 16.5% (inactive).

Regarding `S=c1[nH]cc2ccccn12`, the inhibition is 5.5% in experiment [1] and 96.5% (active) in experiment [2].

For `Oc1ccc(/C=N/NC(=S)Nc2ccc(Cl)cc2Cl)c(O)c1O`, the inhibition is 15.5% in experiment [1] and 84% (active) in experiment [2].

For the molecule `CC(C)Sc1nc2ccccc2n1CN1CCN(c2ccccn2)CC1`, the inhibition in experiment [1] was 3%; in experiment [2], 9% (inactive).

On to `CC(C)c1nc(C#N)c(NCc2cccnc2)o1`, for which the inhibition in experiment [1] is 16.5%; in experiment [2], 31% (inactive).

For the molecule `Cc1cc(C(=O)CN(Cc2ccco2)S(=O)(=O)/C=C/c2ccccc2)c(C)n1C`, the inhibition in experiment [1] was 0.5%; in experiment [2], 2.5% (inactive).
